# From PubChem BioAssay (Tox21)
# Inconclusive results are not listed. A call without a number means that no potency is given here. The source made the active and inactive calls. Unless noted, calls follow the shape of the dose curve; as a rule, active = well fitted curve in the direction sought with a large enough effect in the repeat runs; inconclusive = weak or mixed curves; inactive = no such curve, though single readings can be large; an effect the other way counts as inactive or inconclusive.
# Experiments:
# [1] = qHTS assay to test for compound auto fluorescence at 535 nm (green) in HEK293 cells (AID 720680)
# [2] = qHTS assay to test for compound auto fluorescence at 460 nm (blue) in HEK293 cell free culture (AID 720681)
# How it was run: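 Blue fluorescence (Ex 405/Em 460 nm, triamterene-equivalent) was read immediately after pin transfer of compound or DMSO into medium (DMEM, 10% FBS) without cells.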
# [3] = qHTS assay to test for compound auto fluorescence at 535 nm (green) in HEK293 cell free culture (AID 720682)
# How it was run: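 Using fluorescein as calibrant, autofluorescence was quantified at 485/535 nm in cell-free DMEM containing 10% FBS after pintool addition of compound or vehicle.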
# [4] = qHTS assay to test for compound auto fluorescence at 590 nm (red) in HEK293 cell free culture (AID 720683)
# How it was run: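 Red-channel autofluorescence of compounds in culture medium (DMEM, 10% FBS), no cells, measured at 540/590 nm. Rose Bengal sodium is the reference fluorophore for equivalence.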
# [5] = qHTS assay to test for compound auto fluorescence at 590 nm (red) in HepG2 cell free culture (AID 720684)
# How it was run: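 No cells present: MEM + 10% FBS only. Compound pinned in, red label read (540/590 nm). Activity = fluorescence equivalent to Rose Bengal sodium.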
# [6] = qHTS assay to test for compound auto fluorescence at 535 nm (green) in HepG2 cell free culture (AID 720686)
# [7] = qHTS assay to test for compound auto fluorescence at 460 nm (blue) in HepG2 cells (AID 720687)
# How it was run: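 Blue-channel autofluorescence (Ex/Em 405/460 nm, triamterene-equivalent) was measured after 1 hr compound exposure at 37 C, 5% CO2. Cells were HepG2, plated overnight at 37 C in MEM plus 10% FBS.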
# [8] = qHTS assay to identify small molecule antagonists of the glucocorticoid receptor (GR) signaling pathway - cell viability counter screen (AID 720693); also: nearly all actives have a fitted effect of over 55% in size
# [9] = qHTS assay for identifying genotoxic compounds that show differential cytotoxicity against isogenic chicken DT40 cell lines with known DNA damage response pathways - wild type cell line (AID 743012); also: nearly all actives have a fitted effect of over 60% in size; also: potency is read from the fitted curve at half-maximal effect
# How it was run: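 300 wt DT40 cells/well; cpd (DMSO) pintool-transferred after ~0.5 h at 37 C/5% CO2; 40 h incubation; CellTiter-Glo added, 30 min RT; luminescence read.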
# [10] = qHTS assay for identifying genotoxic compounds that show differential cytotoxicity against isogenic chicken DT40 cell lines with known DNA damage response pathways - Rev3 mutant cell line (AID 743014); also: nearly all actives have a fitted effect of over 55% in size; also: potency is read from the fitted curve at half-maximal effect
# [11] = qHTS assay for identifying genotoxic compounds that show differential cytotoxicity against isogenic chicken DT40 cell lines with known DNA damage response pathways - Rad54/Ku70 mutant cell line (AID 743015); also: potency is read from the fitted curve at half-maximal effect; nearly all actives have a fitted effect of over 60% in size
# [12] = qHTS assay to identify small molecule antagonists of the androgen receptor (AR) signaling pathway - cell viability counter screen (AID 743033; also: nearly all actives have a fitted effect of over 45% in size)
# [13] = biological target: Androgen receptor (Homo sapiens) (UniProt P10275); test: qHTS assay to identify small molecule antagonists of the androgen receptor (AR) signaling pathway (AID 743035; active = well fitted inhibition curve with a large enough effect in the signal ratio in the repeat runs, not every such curve was filed as active; the % refers to the signal ratio; also: potency is read from the fitted curve at half-maximal effect)
# How it was run: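 In this cell-based reporter screen, compounds were tested in concentration series against R1881-activated HEK293 cells expressing beta-lactamase under UAS control; after 16 h at 37C, FRET substrate was added and fluorescence read 2 h later.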
# [14] = biological target: Androgen receptor (Homo sapiens) (UniProt P10275); test: qHTS assay to identify small molecule agonists of the androgen receptor (AR) signaling pathway using the MDA cell line (AID 743040; also: potency is read from the fitted curve at half-maximal effect; nearly all actives have a fitted effect of over 20% in size)
# How it was run: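 Stable MMTV-luciferase reporter in MDA-kb2 cells; note the promoter carries GR as well as AR response elements. 16 h compound treatment, 37C, 0% CO2; ONE-Glo luminescence endpoint.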
# [15] = qHTS assay to identify small molecule antagonists of the androgen receptor (AR) signaling pathway using the MDA cell line - cell viability counter screen (AID 743041; also: nearly all actives have a fitted effect of over 45% in size)
# How it was run: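 Using the breast carcinoma line MDA-kb2 AR-luc, test chemicals were co-incubated with R1881 for 16 h; CellTiter-Fluor reagent, added at 15.5 h, provided a fluorescence measure of live cells.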
# [16] = biological target: Androgen receptor (Homo sapiens) (UniProt P10275); test: qHTS assay to identify small molecule antagonists of the androgen receptor (AR) signaling pathway using the MDA cell line (AID 743042; also: nearly all actives have a fitted effect of over 55% in size)
# How it was run: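 Antagonist mode: compounds plus R1881 agonist added to MDA-kb2 AR-luc cells, incubated 16 h at 37C. Luciferase reporter luminescence quantified, with multiplexed CellTiter-Fluor readout for cell viability.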
# [17] = biological target: Glucocorticoid receptor (Homo sapiens) (UniProt P04150); test: qHTS assay to identify small molecule agonists of the glucocorticoid receptor (GR) signaling pathway (AID 720691; active = well fitted activation curve with a large enough effect in the signal ratio in the repeat runs, not every such curve was filed as active; the % refers to the signal ratio); conditions: GR-bla HeLa, beta-lactamase reporter ratio, 18 h; activation: at 62.4 µM (top of the series)
# How it was run: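 A HeLa cervical cancer line expressing GR and a glucocorticoid response element-driven beta-lactamase gene is treated with compounds for 18 h; LiveBLAzer B/G FRET substrate is then applied and fluorescence read.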
# [18] = biological target: Glucocorticoid receptor (Homo sapiens) (UniProt P04150); test: qHTS assay to identify small molecule antagonists of the glucocorticoid receptor (GR) signaling pathway (AID 720692; active = well fitted inhibition curve with a large enough effect in the signal ratio in the repeat runs, not every such curve was filed as active; the % refers to the signal ratio)
# How it was run: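 GRE-bla HeLa line, dex-stimulated (5 nM final). Compound exposure 18 h, 37 C. Beta-lactamase FRET read after 2 h RT substrate.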
# [19] = qHTS assay to test for compound auto fluorescence at 460 nm (blue) in HepG2 cell free culture (AID 720685)
# How it was run: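 Cell-free plates of MEM plus 10% FBS received 23 nL compound or DMSO vehicle; blue-channel (405/460 nm) intensity scored against triamterene as reference fluorophore.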
# Chain of Androgen receptor (Homo sapiens) (P10275 whole entry, looked up): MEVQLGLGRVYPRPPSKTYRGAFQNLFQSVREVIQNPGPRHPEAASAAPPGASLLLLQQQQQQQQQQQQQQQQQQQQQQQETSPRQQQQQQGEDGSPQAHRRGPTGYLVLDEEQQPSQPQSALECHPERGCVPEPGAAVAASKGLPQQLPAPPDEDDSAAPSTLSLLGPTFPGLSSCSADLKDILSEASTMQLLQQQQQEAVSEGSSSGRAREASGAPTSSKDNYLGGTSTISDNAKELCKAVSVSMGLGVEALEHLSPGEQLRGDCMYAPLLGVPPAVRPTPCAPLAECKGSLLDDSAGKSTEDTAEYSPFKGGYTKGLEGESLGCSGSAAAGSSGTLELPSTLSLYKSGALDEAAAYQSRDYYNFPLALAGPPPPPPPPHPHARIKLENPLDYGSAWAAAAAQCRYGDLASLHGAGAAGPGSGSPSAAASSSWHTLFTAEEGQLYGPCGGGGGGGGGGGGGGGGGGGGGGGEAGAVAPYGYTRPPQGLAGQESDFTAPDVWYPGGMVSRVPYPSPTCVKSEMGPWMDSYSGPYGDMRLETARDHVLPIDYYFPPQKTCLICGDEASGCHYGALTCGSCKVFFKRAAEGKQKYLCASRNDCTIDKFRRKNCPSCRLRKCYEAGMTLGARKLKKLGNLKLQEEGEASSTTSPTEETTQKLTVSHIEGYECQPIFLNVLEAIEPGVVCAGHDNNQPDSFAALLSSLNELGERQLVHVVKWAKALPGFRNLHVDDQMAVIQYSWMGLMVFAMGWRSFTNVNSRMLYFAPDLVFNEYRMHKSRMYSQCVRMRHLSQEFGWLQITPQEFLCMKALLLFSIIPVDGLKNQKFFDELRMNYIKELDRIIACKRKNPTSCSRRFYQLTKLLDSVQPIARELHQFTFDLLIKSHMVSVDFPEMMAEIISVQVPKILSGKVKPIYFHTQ
# Chain of Glucocorticoid receptor (Homo sapiens) (P04150 whole entry, looked up): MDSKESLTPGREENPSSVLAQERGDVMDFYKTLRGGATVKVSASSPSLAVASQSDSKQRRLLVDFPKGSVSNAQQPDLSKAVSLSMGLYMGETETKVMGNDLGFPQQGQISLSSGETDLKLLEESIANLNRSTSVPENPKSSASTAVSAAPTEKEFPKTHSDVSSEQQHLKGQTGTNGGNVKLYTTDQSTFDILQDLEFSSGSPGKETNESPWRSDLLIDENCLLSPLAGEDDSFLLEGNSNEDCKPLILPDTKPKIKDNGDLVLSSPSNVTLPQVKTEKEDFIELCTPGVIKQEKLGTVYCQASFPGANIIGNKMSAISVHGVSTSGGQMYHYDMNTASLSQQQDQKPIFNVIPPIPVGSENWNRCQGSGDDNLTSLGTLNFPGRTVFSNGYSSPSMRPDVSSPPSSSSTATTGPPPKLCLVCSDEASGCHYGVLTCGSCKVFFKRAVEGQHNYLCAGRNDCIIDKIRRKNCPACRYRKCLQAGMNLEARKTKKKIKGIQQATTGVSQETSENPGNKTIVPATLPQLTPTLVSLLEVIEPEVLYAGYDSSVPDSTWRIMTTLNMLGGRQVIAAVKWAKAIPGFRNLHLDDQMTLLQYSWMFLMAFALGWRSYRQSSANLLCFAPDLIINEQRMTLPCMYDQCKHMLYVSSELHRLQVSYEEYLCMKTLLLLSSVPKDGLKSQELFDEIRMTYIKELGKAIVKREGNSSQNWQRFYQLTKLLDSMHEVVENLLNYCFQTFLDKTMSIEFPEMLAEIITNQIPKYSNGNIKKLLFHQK
SMILES,Potency [1],Potency [2],Potency [3],Potency [4],Potency [5],Potency [6],outcome [7],Potency [8],Potency [9],Potency [10],Potency [11],Potency [12],Potency [13],Potency [14],Potency [15],Potency [16],Potency [17],Potency [18],outcome [19]
CC(=O)[C@@]1(O)CC[C@H]2[C@@H]3C=C(Cl)C4=CC(=O)CC[C@]4(C)[C@H]3CC[C@@]21C,inactive,inactive,inactive,inactive,inactive,inactive,inactive,inactive,11.9 µM (active),23.7 µM (active),23.7 µM (active),inactive,0.674 µM (active),0.596 µM (active),inactive,inactive,,,
CC(C)(C)NCC(O)CSc1nc(-c2ccc(C(N)=O)s2)cs1 (stereo not given),inactive,inactive,inactive,inactive,inactive,inactive,inactive,inactive,,inactive,,inactive,,,inactive,,inactive,inactive,
C#CCOc1ccc2c(C)cc(=O)oc2c1,inactive,inactive,inactive,inactive,inactive,inactive,inactive,inactive,inactive,,,inactive,,,inactive,,inactive,inactive,
COc1ccccc1N1CCN(CCCC(=O)c2ccc(F)cc2)CC1,inactive,inactive,inactive,,inactive,inactive,inactive,inactive,13.3 µM (active),11.9 µM (active),26.6 µM (active),inactive,,,inactive,,inactive,inactive,inactive
O=C(NNCS(=O)(=O)O)c1ccncc1,inactive,inactive,inactive,inactive,inactive,inactive,inactive,inactive,inactive,inactive,,inactive,,,inactive,,inactive,,
